This is an account of results in PubChem BioAssay.

The nature of assay [1]: small molecules captured by biotinylated probe aFSTL3 – biochemical, small-molecule microarray, fluorescence 635/667, stem cell growth factor project, primary screen (AID 1064).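 Further: measures binding of the biotinylated anti-FSTL3 antibody to printed compounds.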 The following applies: higher = more signal.
Assay [2] can be described thus: binders from COS7 lysate, DM2A8 probe, primary screen, torsin A project, cell lysate, small-molecule microarray, fluorescence 635/667 (AID 1065). The following applies: higher = more signal, COS7 lysate expressing mutant human TOR1A.
A short description of assay [3]: small molecules captured by biotinylated probe aFGF2 – biochemical, small-molecule microarray, fluorescence 635/667, stem cell growth factor project, primary screen (AID 1067).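 Further: measures binding of biotinylated aFGF2 protein to printed compounds on slides; z-score merges feature fluorescence and signal-to-noise across triplicate slides.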 The following applies: higher = more signal.
Assay [4] can be described thus: small molecules captured by biotinylated probe aFGF10 – biochemical, small-molecule microarray, fluorescence 635/667, stem cell growth factor project, primary screen (AID 1071).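 Further: score merges 667 nm spot intensity and signal to noise from triplicate slides.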 The following applies: higher = more signal.
The target of assay [5] is Neurogenic locus notch homolog protein 2 (Homo sapiens) (UniProt Q04721). Put plainly: small molecules binding Notch2 protein – biochemical, small-molecule microarray, 635 nm fluorescence, stem cell growth factors, primary screen (AID 1073). The following applies: higher = more signal.
The target in assay [6] is Pro-neuregulin-1, membrane-bound isoform (Homo sapiens) (UniProt Q02297). The assay can be described thus: small molecules binding neuregulin-1 protein – biochemical, small-molecule microarray, fluorescence 635/667, psychiatric disease protein project, primary screen (AID 1075).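 Further: score combines 667 nm spot fluorescence with signal to noise.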 The following applies: NRG1 binding, 635 nm fluorescence, higher = more signal.
In assay [7] the test system is Neuregulin-1 EGF-like domain. Put plainly: small molecules binding NRG1 EGF domain – biochemical, small-molecule microarray, 635 nm fluorescence, primary screen (AID 1081).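 Further: binding of the protein to compounds printed on small-molecule microarray slides.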 The following applies: higher = more signal.
Assay [8] can be described thus: FRG1 expression reporter modulators in myotubes – cell-based, C2C12 myotubes, firefly/Renilla luciferase, luminescence, FRG1 inhibition for FSHD, primary screen (AID 1084). The following applies: FRG1 promoter luciferase, higher = more signal, called active from +8 up or from −8 down.
Assay [9] can be described thus: small molecules captured by biotinylated probe aFST – biochemical, small-molecule microarray, fluorescence 635/667, stem cell growth factor project, primary screen (AID 1086).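 Further: score merges 667 nm fluorescence with signal-to-noise of each printed compound spot.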 The following applies: higher = more signal.
Assay [10] can be described thus: binders of probe aHhip on microarray, primary screen, stem cell growth factor project, biochemical, small-molecule microarray, fluorescence 635/667 (AID 1087).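 Further: score merges spot fluorescence at 667nm with spot signal to noise ratio.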 The following applies: higher = more signal.
Assay [11] concerns PRMT1 (protein arginine N-methyltransferase 1). Put plainly: small molecules binding arginine methyltransferase PRMT1 – biochemical, small-molecule microarray, 635 nm fluorescence, primary screen (AID 1088).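 Further: binding of Prmt1 protein to compounds spotted on small-molecule microarray slides.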 The following applies: higher = more signal.
A short description of assay [12]: growth effects on S. cerevisiae YJM789 – YJM789 clinical isolate, OD600, 24 h, basal, primary screen (AID 1089).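 Further: growth of clinical yeast isolate S. cerevisiae YJM 789 seeded 1000 cells per well; test concentration not given here.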 The following applies: higher = more signal, called active from +8 up or from −8 down.
The nature of assay [13]: S. pombe growth modifiers, basal conditions – strain 972, OD600, 24 h, no modulator, primary screen (AID 1090).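 Further: basal condition with compound alone and no growth modifier present; test concentration not given here.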 The following applies: S. pombe 972 growth, higher = more signal, called active from +8 up or from −8 down.
Assay [14] is described as follows: budding yeast growth modifiers under rapamycin – strain BY4716, OD600, 96 h, primary screen (AID 1091). Further: test concentration not given here. The following applies: S. cerevisiae BY4716 + rapamycin, higher = more signal, called active from +8 up or from −8 down.
For assay [15], the target named is Torsin-1A-interacting protein 2 (Homo sapiens) (UniProt Q8NFQ8). The assay can be described thus: small molecules binding lysate-expressed LULL1 – cell lysate, human LULL1 lysate, 635/667 nm fluorescence, primary screen (AID 1092).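 Further: probe is lysate of COS7 cells overexpressing human LULL1; score merges per-feature 667 nm fluorescence with signal-to-noise.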 The following applies: small-molecule microarray, hLULL1 lysate binding, 635 nm fluorescence; higher = more signal.
Assay [16] is described as follows: optical density change of DRC41 E. coli – strain DRC41, OD650, 24 h, E. coli filamentation project, primary screen (AID 1093).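 Further: MC1000 strain lacking acrAB efflux and sulA so SOS filamentation is blocked; test concentration not given here.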 The following applies: E. coli DRC41 growth, higher = more signal, called active from +8 up or from −8 down.
Assay [17] in a line: probe aLefty2 binding to arrayed compounds – biochemical, biotinylated probe, 635/667 nm fluorescence, primary screen (AID 1094).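 Further: score merges spot fluorescence near 667 nm with spot signal-to-noise ratio.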 The following applies: small-molecule microarray, higher = more signal.
Assay [18] relates to Noggin (protein binding on small-molecule microarray). Put plainly: small molecules binding Noggin protein – biochemical, 635/667 nm fluorescence, primary screen (AID 1095).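 Further: score merges 667 nm feature fluorescence with signal to noise over triplicate slides.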 The following applies: 635 nm fluorescence, higher = more signal.
Assay [19] addresses Neurogenic locus notch homolog protein 3 (Homo sapiens) (UniProt Q9UM47). Put plainly: small molecules binding NOTCH3 protein – biochemical, 635/667 nm fluorescence, primary screen (AID 1096). The following applies: small-molecule microarray, 635 nm fluorescence, higher = more signal.
Assay [20] is described as follows: probe aEGFR binding to arrayed compounds – biochemical, biotinylated probe, 635/667 nm fluorescence, primary screen (AID 1097).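 Further: probe is a biotinylated anti-EGFR antibody binding compounds printed on slides; score combines fluorescence near 667 nm and signal to noise of each spot.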 The following applies: small-molecule microarray, higher = more signal.

Activity calls are given as the source filed them.

Chain of Torsin-1A-interacting protein 2 (Homo sapiens) (Q8NFQ8 whole entry, looked up): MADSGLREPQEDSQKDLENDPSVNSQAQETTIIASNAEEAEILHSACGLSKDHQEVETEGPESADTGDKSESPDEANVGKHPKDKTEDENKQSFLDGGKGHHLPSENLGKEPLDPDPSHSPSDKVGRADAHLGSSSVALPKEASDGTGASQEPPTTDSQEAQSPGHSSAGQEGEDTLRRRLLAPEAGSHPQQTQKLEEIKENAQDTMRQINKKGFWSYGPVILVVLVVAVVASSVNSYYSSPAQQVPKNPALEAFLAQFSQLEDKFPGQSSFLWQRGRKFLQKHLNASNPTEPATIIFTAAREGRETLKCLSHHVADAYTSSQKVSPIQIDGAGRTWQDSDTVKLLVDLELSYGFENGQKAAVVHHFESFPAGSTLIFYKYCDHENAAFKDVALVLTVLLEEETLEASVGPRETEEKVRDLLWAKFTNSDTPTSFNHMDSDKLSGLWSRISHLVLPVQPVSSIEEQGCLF
Chain of Pro-neuregulin-1, membrane-bound isoform (Homo sapiens) (Q02297 whole entry, looked up, the tested form may be a part, canonical isoform): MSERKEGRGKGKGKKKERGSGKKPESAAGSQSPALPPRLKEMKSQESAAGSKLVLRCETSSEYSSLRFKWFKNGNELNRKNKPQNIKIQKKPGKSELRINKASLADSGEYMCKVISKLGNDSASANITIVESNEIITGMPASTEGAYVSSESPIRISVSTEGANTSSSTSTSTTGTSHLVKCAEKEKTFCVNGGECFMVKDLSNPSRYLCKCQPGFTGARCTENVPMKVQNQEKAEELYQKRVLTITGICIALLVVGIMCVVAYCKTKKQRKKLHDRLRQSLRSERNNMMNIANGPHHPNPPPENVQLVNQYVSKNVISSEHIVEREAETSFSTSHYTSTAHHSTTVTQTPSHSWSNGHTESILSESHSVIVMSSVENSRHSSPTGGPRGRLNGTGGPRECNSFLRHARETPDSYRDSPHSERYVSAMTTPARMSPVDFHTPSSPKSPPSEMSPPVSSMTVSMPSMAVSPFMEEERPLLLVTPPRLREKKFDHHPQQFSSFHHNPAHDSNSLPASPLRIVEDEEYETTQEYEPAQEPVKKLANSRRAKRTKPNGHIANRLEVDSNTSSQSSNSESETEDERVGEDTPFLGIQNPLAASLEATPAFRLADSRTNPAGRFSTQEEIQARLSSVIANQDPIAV
Chain of Neurogenic locus notch homolog protein 3 (Homo sapiens) (Q9UM47 whole entry, looked up): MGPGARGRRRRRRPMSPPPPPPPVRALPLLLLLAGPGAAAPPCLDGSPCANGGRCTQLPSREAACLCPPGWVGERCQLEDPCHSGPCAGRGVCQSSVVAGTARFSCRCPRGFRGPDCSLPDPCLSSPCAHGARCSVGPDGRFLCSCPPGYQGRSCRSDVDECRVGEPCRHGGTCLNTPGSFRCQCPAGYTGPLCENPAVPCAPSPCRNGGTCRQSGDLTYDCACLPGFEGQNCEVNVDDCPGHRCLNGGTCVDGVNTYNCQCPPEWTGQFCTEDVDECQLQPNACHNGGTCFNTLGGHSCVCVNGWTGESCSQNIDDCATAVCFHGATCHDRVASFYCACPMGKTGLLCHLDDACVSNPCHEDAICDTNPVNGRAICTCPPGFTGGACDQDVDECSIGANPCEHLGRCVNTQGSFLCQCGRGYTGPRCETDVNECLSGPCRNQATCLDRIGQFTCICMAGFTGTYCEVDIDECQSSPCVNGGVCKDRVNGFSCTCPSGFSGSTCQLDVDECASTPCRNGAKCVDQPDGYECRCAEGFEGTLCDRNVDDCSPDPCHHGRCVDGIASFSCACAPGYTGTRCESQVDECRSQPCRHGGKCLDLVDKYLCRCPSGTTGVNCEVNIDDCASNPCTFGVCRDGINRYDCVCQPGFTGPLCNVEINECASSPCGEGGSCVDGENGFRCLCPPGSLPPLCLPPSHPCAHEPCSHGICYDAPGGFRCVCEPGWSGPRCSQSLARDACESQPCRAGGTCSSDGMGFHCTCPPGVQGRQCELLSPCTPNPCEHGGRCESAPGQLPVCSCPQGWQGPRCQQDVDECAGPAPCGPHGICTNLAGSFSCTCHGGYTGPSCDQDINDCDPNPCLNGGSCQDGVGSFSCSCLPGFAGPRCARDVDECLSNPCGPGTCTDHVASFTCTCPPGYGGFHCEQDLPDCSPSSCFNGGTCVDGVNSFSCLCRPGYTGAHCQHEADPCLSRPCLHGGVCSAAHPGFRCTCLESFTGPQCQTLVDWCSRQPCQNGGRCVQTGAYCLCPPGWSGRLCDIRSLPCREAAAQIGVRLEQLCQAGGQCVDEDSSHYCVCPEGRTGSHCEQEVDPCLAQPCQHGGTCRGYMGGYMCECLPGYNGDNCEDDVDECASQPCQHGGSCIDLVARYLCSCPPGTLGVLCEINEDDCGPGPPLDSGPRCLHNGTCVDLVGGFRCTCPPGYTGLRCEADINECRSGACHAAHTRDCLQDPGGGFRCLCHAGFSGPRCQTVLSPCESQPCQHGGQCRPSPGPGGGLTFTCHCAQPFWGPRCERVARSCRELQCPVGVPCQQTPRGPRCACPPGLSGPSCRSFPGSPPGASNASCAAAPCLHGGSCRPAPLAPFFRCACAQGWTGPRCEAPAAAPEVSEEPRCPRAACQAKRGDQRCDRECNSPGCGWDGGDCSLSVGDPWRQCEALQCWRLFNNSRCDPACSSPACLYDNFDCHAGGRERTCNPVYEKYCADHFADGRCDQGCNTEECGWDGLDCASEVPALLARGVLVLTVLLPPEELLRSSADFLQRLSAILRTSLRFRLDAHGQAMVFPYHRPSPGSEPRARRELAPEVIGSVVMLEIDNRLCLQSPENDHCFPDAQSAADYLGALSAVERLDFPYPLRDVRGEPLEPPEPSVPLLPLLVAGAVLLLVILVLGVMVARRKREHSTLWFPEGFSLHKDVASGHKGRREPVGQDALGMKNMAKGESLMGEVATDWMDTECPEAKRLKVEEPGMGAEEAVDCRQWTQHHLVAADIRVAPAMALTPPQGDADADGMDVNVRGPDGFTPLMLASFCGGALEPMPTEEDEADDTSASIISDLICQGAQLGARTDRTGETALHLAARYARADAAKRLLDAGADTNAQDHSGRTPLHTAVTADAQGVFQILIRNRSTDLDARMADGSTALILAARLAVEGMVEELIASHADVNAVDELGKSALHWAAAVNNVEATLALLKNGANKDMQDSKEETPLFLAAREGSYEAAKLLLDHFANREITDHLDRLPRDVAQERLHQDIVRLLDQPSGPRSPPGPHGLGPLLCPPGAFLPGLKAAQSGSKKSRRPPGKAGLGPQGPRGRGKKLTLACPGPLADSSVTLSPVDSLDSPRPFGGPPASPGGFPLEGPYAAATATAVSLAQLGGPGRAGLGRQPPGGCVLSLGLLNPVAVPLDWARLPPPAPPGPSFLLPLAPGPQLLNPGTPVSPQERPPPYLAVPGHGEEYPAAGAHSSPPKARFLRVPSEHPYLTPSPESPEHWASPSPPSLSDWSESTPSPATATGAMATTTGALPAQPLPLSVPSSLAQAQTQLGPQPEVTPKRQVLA

`C=C(CCCC)/C(=C/C[C@@H](OC(C)=O)c1ccc(OCCO)cc1)c1cc(C(=O)OC)ccc1OC`: the composite z-score in assay [1] was 0.0062; in [2], 0.982; in [3] it was -0.076; in assay [4] it was -0.314; in assay [5], -0.332; in assay [6] it was 1.37. In addition, the composite z-score in assay [7] was 1.21; in assay [9], 0.0501; in assay [10] it was -0.119; in assay [11], 1.55; in assay [15], 2.27; in assay [17], 0.0677. For the same molecule, the composite z-score is 0.0148 in assay [18], 0.467 in assay [19] and -0.0828 in assay [20]. The z-score in assay [8] is 2.07 (inactive); in assay [12], -0.201 (inactive); in [13], -0.52 (inactive); in assay [14], -0.645 (inactive); in assay [16], 0.0811 (inactive).
With `CC(C)C[C@@H]1NC(=O)[C@H]2C[C@@H](C(=O)O)[C@@H](c3cccc(OCCO)c3)N2C1=O`, the composite z-score in assay [1] was 0.885; in [2] it was 1.76; in assay [3], -0.083; in [4], -0.0367; in assay [5], -0.26; in assay [6] it was 1.61. Also, the composite z-score was 1.48 in [7]; 0.108 in assay [9]; 0.129 in assay [10]; 0.779 in assay [11]; 2.06 in [15]; 0.276 in [17]. Further, the composite z-score amounted to 0.492 in assay [18], 0.632 in assay [19] and 0.0588 in [20]. The z-score in assay [8] is 7.43 (inactive); in [12], 0.395 (inactive); in assay [13], -0.907 (inactive); in assay [14], -0.529 (inactive); in assay [16] it was 0.767 (inactive).
In the case of `C=CCOC(=O)[C@H]1[C@@H]2C(=O)O[C@@H](c3ccccc3)[C@@H](c3ccccc3)N2[C@@H](c2ccc(OCCOC(=O)[C@H]3C[C@H]4C(=O)NCC(=O)N4[C@H]3c3cccc(OCCO)c3)cc2)[C@]12C(=O)Nc1ccc(I)cc12`, the composite z-score in [1] was -0.365; in [2], 0.469; in [3], -0.045; in [4] it was 0.589; in [5], 0.81; in [6] it was 0.388. In addition, the composite z-score in assay [7] was 1.3; in [9], 0.557; in [10], 0.28; in [11], 1.54; in [15], 2.78; in assay [17], -0.172. The composite z-score in assay [18] amounted to 1.69; in [19] it was 1.06; in assay [20], 0.0389. The z-score in assay [8] was -0.18 (inactive); in assay [12] it was 1.29 (inactive); in assay [13] it was 0.682 (inactive); in assay [14], 3.48 (inactive); in assay [16], 0.0763 (inactive).
As to `C=CCC(OC(C)=O)[C@@H]1[C@@H](N(Cc2ccc(-c3ccccc3)cc2)C(=O)Cc2ccc(OC)cc2)c2cc(OCCCO)ccc2N1C(=O)Cc1ccc(OC)cc1` (stereo not given in full), the composite z-score in assay [1] is 0.169; in assay [2], 0.414; in assay [3], -0.0363; in assay [4], 0.479; in assay [5], -0.076; in assay [6], 0.851. In addition, the composite z-score in assay [7] is 0.0142; in [9] it was 0.195; in [10], 0.411; in [11], 0.622; in assay [15], 0.436; in [17], 0.0717. The composite z-score in assay [18] was -0.19; in assay [19], -0.209; in assay [20], 0.0101. Further, the z-score was -1.5 (inactive) in assay [8]; -0.0563 (inactive) in [12]; 0.68 (inactive) in assay [13]; -0.753 (inactive) in assay [14]; -0.553 (inactive) in [16].
On to `COC(=O)[C@@]1(Cc2ccc(F)cc2)[C@@H]2C(=CC(=O)[C@H]2CC(=O)C(=O)N2CCCC2)CN1C(=O)c1ccccc1`, for which the composite z-score in assay [1] is 1; in assay [2] it was 1.61; in assay [3], 0.575; in assay [4] it was 0.866; in assay [5], 1.58; in assay [6], 1.81. Besides, the composite z-score came out at 1.33 in assay [7]; 2.02 in assay [9]; 0.655 in [10]; 1.55 in assay [11]; 3.6 in [15]; 1.34 in assay [17]. For the same molecule, the composite z-score in [18] turned out to be 1.32; in assay [19] it was 1.13; in [20], 1.08. Further, the z-score in assay [8] is 1.48 (inactive); in [12] it was -0.403 (inactive); in assay [13], 0.0239 (inactive); in [14] it was 0.413 (inactive); in [16] it was -0.074 (inactive).
